Experimental data from PubChem BioAssay (NCATS).
Where “and” joins values, the source holds several entries; their conditions need not be identical. Equal values may be shown once. Inconclusive results are not listed. Some compounds were tested as several samples or in several runs, with calls that do not always agree. Calls of active or inactive are those of the source. Calls come from the whole dose curve; as a rule, active = well fitted curve in the direction sought with a large enough effect; inconclusive = small, poorly fitted or top-dose-only effect, or another doubt; inactive = no such curve, though single readings can be large; an effect the other way counts as inactive or inconclusive.

Columns and labels:
[1] = qHTS to identify inhibitors of the type 1 interferon - major histocompatibility complex class I in skeletal muscle: primary screen against the NCATS LOPAC collection (AID 1347405);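 note: human myoblasts with HiBiT tag on endogenous HLA-B stimulated by IFN-beta; lytic HiBiT luminescence reporting HLA-B protein level; % is set by controls: 0 for no effect and ±100 for the full control effect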
Summary of the method: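 IFN-beta-stimulated (4 ng/ml) HLA-B HiBiT knock-in myoblasts, compound-treated 24 hrs up to 46 uM final; signal via LgBiT complementation and furimazine luminescence.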

[2] = qHTS to identify inhibitors of the type 1 interferon - major histocompatibility complex class I in skeletal muscle: primary screen against the NCATS Pharmaceutical Collection (AID 1347407);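 note: luminescence of HiBiT knocked into endogenous HLA-B as interferon-induced MHC class I level; % is set by controls: 0 for no effect and ±100 for the full control effect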
Summary of the method: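 Compounds […] were added to CRISPR-engineered HLA-B-HiBiT C25cl48 human myoblasts with 4.0 ng/ml IFN-beta. After 24 hrs at 37 C, cells were lysed and HiBiT luminescence measured.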

[3] = qHTS for inhibitors of adenylyl cyclases using a fission yeast platform: a pilot screen against the NCATS LOPAC library (AID 1347410);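 note: plate controls were DMSO vehicle for no effect and DPI positive control for full effect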
Summary of the method: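 GFP from fbp1-GFP reporter, read by Acumen laser cytometry, indicates AC inhibition in fission yeast expressing AC9, GNAS and PDE4D2. Cells grown 18 h in the dark at 30C with compounds, final up to 57 uM.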

[4] = qHTS to identify inhibitors of the type 1 interferon - major histocompatibility complex class I in skeletal muscle: primary screen against the NCATS Mechanism Interrogation Plate v5.0 (MIPE) Libary (AID 1347411);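 note: plate controls were vehicle for no effect and reference inhibitor for full effect; nearly all actives have a fitted effect of over 65% in size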
Summary of the method: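 IFN-beta-driven (4 ng/ml) HLA-B-HiBit expression in CRISPR-tagged C25cl48 myoblasts; compounds 11-pt, 1:3, max 46 uM, 24 hr exposure; lytic NanoLuc complementation luminescence.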

[5] = molecular target: Protein phosphatase 1D (Homo sapiens) (UniProt O15297); assay: RapidFire Mass Spectrometry qHTS Assay for Modulators of WT P53-Induced Phosphatase 1 (WIP1) (AID 1347424);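 note: amount of dephosphorylated VEPPL-S-QETFS peptide product formed by WIP1; series mostly up to about 63 µM; plate controls were DMSO wells for no effect and GSK830371 inhibitor control at 10 µM for full effect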
Chain of Protein phosphatase 1D (Homo sapiens) (O15297 whole entry, looked up): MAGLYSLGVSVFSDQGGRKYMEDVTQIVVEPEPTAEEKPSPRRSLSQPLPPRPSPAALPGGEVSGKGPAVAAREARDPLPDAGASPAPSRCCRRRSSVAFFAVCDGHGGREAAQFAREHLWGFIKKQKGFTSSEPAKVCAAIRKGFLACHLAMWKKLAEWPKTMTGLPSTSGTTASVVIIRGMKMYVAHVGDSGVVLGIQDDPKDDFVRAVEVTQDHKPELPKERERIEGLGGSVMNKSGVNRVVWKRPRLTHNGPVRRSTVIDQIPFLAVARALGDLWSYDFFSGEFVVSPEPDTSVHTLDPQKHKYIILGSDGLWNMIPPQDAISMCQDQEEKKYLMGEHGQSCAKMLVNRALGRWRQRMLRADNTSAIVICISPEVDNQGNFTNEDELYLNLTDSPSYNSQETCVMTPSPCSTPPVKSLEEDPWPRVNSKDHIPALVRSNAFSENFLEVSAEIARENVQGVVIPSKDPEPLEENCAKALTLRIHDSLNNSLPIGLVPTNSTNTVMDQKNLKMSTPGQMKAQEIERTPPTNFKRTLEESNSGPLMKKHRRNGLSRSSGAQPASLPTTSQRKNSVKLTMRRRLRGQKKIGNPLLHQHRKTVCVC
Summary of the method: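 RapidFire mass spectrometry measured dephosphorylated peptide after 5 min room-temperature reaction of 2 uM VEPPL-pS-QETFS with 10 nM WIP1 (50 mM Tris-HCl pH 7.5, 30 mM MgCl2, 0.1 mM EGTA, BSA), following 1 hr compound preincubation; 1 uM isotope-labelled product standard.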

[6] = molecular target: Protein phosphatase 1D (Homo sapiens) (UniProt O15297); assay: Rhodamine-PBP qHTS Assay for Modulators of WT P53-Induced Phosphatase 1 (WIP1) (AID 1347425); note: % of control where 0% means no effect
Summary of the method: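 WIP1 (5 nM final) was preincubated with compound for 1 hour at room temperature. It then dephosphorylated 10 uM VEPPL-pS-QETFS peptide in Tris-HCl pH 7.5 with 30 mM MgCl2. Released Pi was detected by 10 uM Rh-PBP fluorescence (ex 525/em 598 nm) read at 1-min intervals for 11 min, as delta f1 - f0.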

[7] = Validation qHTS assay for inhibitors of Activation Induced Cytidine Deaminase (AID): UDG Counterscreen signal (AID 1347427); note: 0% is about no effect
Summary of the method: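 Fluorescence at 560 nm excitation, 665 nm emission reports UDG signal after 250 mM NaOH (2x) addition and 30 min. Enzymes (AID 1 uM, UDG 2 U/mL, at 4/3x) preincubated 10 min with compound, then 4 h with 4x 250 nM DJC20/DJC23 substrate at room temperature.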

[8] = molecular target: Single-stranded DNA cytosine deaminase (Homo sapiens) (UniProt Q9GZX7); assay: Validation qHTS assay for inhibitors of Activation Induced Cytidine Deaminase (AID): AID signal (AID 1347429); note: % is set by controls: 0 for no effect and ±100 for the full control effect
Chain of Single-stranded DNA cytosine deaminase (Homo sapiens) (Q9GZX7 whole entry, looked up): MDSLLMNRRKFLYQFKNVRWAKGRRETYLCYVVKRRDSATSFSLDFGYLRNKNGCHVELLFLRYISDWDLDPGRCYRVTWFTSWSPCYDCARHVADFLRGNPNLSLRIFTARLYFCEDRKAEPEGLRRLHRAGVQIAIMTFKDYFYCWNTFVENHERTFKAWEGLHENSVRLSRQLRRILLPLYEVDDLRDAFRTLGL
Summary of the method: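 Compounds (up to 114 uM final) are tested against AID plus UDG using DJC20/DJC23 FRET substrate. Reactions incubate 4 hr at room temperature, receive NaOH for 30 min, and are read at Ex 540/Em 590 nm.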

[9] = Primary qHTS for inhibitors of La Crosse Virus (LACV) - induced cell death in SH-SY5Y cells (AID 1508616);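 note: top concentration of the series differs between compounds; 0% = infected DMSO wells and 100% = uninfected DMSO wells; higher means more rescue of cells from virus-induced death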
Summary of the method: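 Screening measures cell viability in LACV-infected SH-SY5Y cultures. Compound was added before virus (0.01 MOI), and ATP was detected by luminescence 6 days later.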

[10] = molecular target: Calcium and integrin-binding protein 1 (Homo sapiens) (UniProt Q99828); assay: Validation qHTS for Identification of Calcium Integrin Binding protein 1 (CIB1) Competitor (AID 1508618); note: % is set by controls: 0 for no effect and ±100 for the full control effect
Chain of Calcium and integrin-binding protein 1 (Homo sapiens) (Q99828 whole entry, looked up): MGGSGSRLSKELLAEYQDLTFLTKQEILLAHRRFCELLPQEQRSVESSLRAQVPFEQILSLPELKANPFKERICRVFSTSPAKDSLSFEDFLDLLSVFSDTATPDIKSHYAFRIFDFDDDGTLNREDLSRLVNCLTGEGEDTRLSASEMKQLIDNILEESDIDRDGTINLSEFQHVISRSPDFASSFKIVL
Summary of the method: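 Fluorescence polarization with 1 uM CIB1-GST and 100 nM FITC-alphaIIb peptide in HEPES pH 7.4, NaCl, 5 mM CaCl2, Tween20. Compounds at up to 114 uM final, preincubated with protein 15 min; read after 15 min more at RT.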

[11] = molecular target: Calcium and integrin-binding protein 1 (Homo sapiens) (UniProt Q99828); assay: Primary qHTS for Identification of Calcium Integrin Binding Protein 1 (CIB1) Competitor (AID 1508620)
Summary of the method: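 CIB1-GST (1 uM final) and compound incubated 15 min at room temperature before adding FITC-alphaIIb peptide tracer (100 nM final). Competition for binding read by fluorescence polarization (ex 480, em 540) after another 15 min at room temperature.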

[12] = Confirmatory qHTS for small molecule stabilizers of the endoplasmic reticulum resident proteome: Secreted ER Calcium Modulated Protein (SERCaMP) assay (AID 1508628); note: nearly all actives have a fitted effect of over 40% in size; note: potency is the fitted concentration of half-maximal effect
Summary of the method: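 GLuc-SERCaMP-expressing SH-SY5Y cells, pretreated 16 h with compound, are challenged with thapsigargin to empty ER calcium stores; after 4 h, coelenterazine is added directly to the medium and luminescence is imaged.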

[13] = Cell Viability qHTS for small molecule stabilizers of the endoplasmic reticulum resident proteome (AID 1508629); conditions: cell viability counter-screen, 100 nM thapsigargin for final 4 h
[14] = Primary qHTS for small molecule stabilizers of the endoplasmic reticulum resident proteome: Secreted ER Calcium Modulated Protein (SERCaMP) assay (AID 1508630); note: potency is the fitted concentration of half-maximal effect
Summary of the method: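 The SH-SY5Y reporter protocol was run at 3 concentrations up to 38.3 uM (primary) or 11 concentrations (follow-up): 16 h compound, 100 nM thapsigargin for 4 h, then extracellular luciferase luminescence.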

[15] = qHTS for inhibitors of ER calcium dysfunction: SERCaMP assay screened against the NCATS CANVASS Library (AID 1347393);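 note: series mostly up to about 77 µM; % is set by controls: 0 for no effect and ±100 for the full control effect; lower secreted reporter signal means inhibitor of ER calcium depletion; nearly all actives have a fitted effect of over 40% in size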
Summary of the method: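 Thapsigargin-induced ER calcium depletion drives GLuc-SERCaMP secretion from SH-SY5Y cells; compounds given 16 h beforehand were scored by lowered coelenterazine luminescence after 4 h challenge.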

[16] = Vero-766 cells viability qHTS against the NCATS CANVASS Library: Counterscreen for Zika virus inhibition assay (AID 1347394); note: series mostly up to about 46 µM; % is set by controls: 0 for no effect and ±100 for the full control effect; nearly all actives have a fitted effect of over 60% in size
Summary of the method: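 CellTiter Glo luminescence measured cytotoxicity after 72 h at 37C in uninfected Vero 766 cells, plated at 1000 cells/well. Compounds were applied in an 11-point series. Wells without cells defined 100% inhibition.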

[17] = qHTS for inhibitors of Wild type Zika virus screened against the NCATS CANVASS Library (AID 1347396)
Summary of the method: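 Vero 766 (African green monkey) cells, 1000 per well, attached overnight, then compounds were added in an 11-point series before wild-type Zika virus infection. After 72 h at 37C, cell viability was read as CellTiter Glo luminescence.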

[18] = Viability qHTS for inhibitors of the SERCaMP assay screened against the NCATS CANVASS Library (AID 1347400); note: series mostly up to about 92 µM; % is set by controls: 0 for no effect and ±100 for the full control effect; nearly all actives have a fitted effect of over 70% in size
Summary of the method: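 Measures loss of viability in SERCaMP reporter SH-SY5Y cells treated for 48 h with compounds; luminescent ATP detection by CellTiter-Glo.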

[19] = Redox Reaction Profiling qHTS: Assay Interference Panel against the NCATS CANVASS Library (AID 1347401);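 note: 100% = activation by 2 µM chloranil control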
Summary of the method: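 Redox-cycling liability assessed as DTT-driven conversion of resazurin (5 uM, with 200 uM DTT, HEPES pH 7.3) to fluorescent resorufin. Fluorescence at 525/598 nm measured initially and after 15 min dark incubation.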

NC12CC3CC(CC(C3)C1)C2
inactive: Potency [1] | Potency [2] | outcome [3] | Potency [4] | Potency [5] | outcome [6] | Potency [7] | Potency [8] | Potency [9] | Potency [10] | Potency [11] | Potency [12] | max response [13] 12.2% and 7.67%

O=C1N(c2ccccc2)c2ccccc2C1(Cc1ccncc1)Cc1ccncc1
inactive: Potency [1] | Potency [2] | outcome [3] | Potency [4] | Potency [5] | outcome [6] | Potency [7] | Potency [8] | Potency [9] | Potency [10] | Potency [11] | Potency [14]

CN1CCN(C2=Nc3cc(Cl)ccc3Nc3ccccc32)CC1
inactive: Potency [1] | Potency [2] | outcome [3] | Potency [4] | Potency [5] | outcome [6] | Potency [7] | Potency [8] | Potency [9] | Potency [10] | Potency [11]

Cn1cnc2c1c(=O)[nH]c(=O)n2C
inactive: Potency [1] | Potency [2] | outcome [3] | Potency [4] | Potency [5] | outcome [6] | Potency [7] | Potency [8] | Potency [9] | Potency [10] | Potency [11] | Potency [14]

Cn1ccc2cc3c(cc21)CCN3C(=O)Nc1cccnc1
inactive: Potency [1] | Potency [2] | outcome [3] | Potency [4] | Potency [5] | outcome [6] | Potency [7] | Potency [8] | Potency [9] | Potency [10] | Potency [11]

COc1nc(C)nc(Cl)c1NC1=NCCN1
inactive: Potency [1] | Potency [2] | outcome [3] | Potency [4] | Potency [5] | outcome [6] | Potency [7] | Potency [8] | Potency [9] | Potency [10] | Potency [11]

NCCCCCC(=O)O
inactive and 33.5 µM (active): Potency [14]
inactive: Potency [1] | Potency [2] | outcome [3] | Potency [4] | Potency [5] | outcome [6] | Potency [7] | Potency [8] | Potency [9] | Potency [10] | Potency [11]

CC(C)(Oc1ccc(C2CC2(Cl)Cl)cc1)C(=O)O (stereo not drawn)
inactive: Potency [1] | Potency [2] | outcome [3] | Potency [4] | Potency [5] | outcome [6] | Potency [7] | Potency [8] | Potency [9] | Potency [10] | Potency [11] | Potency [14]

COc1ccc2[nH]cc(CCNC(C)=O)c2c1
inactive: outcome [15] | outcome [16] | outcome [17] | outcome [18] | outcome [19] | Potency [1] | Potency [2] | outcome [3] | Potency [4] | Potency [5] | outcome [6] | Potency [7] | Potency [8] | Potency [9] | Potency [10] | Potency [11]

NS(=O)(=O)c1cc2c(cc1Cl)NCNS2(=O)=O
inactive: Potency [1] | Potency [2] | outcome [3] | Potency [4] | Potency [5] | outcome [6] | Potency [7] | Potency [8] | Potency [9] | Potency [10] | Potency [11] | Potency [14]

CN(C)c1nc(N(C)C)nc(N(C)C)n1
inactive: Potency [1] | Potency [2] | outcome [3] | Potency [4] | Potency [5] | outcome [6] | Potency [7] | Potency [8] | Potency [9] | Potency [10] | Potency [11] | Potency [14]

CCOC(=O)C(C)(C)Oc1ccc(Cl)cc1
inactive: Potency [1] | Potency [2] | outcome [3] | Potency [4] | Potency [5] | outcome [6] | Potency [7] | Potency [8] | Potency [9] | Potency [10] | Potency [11]

CN1CCC(=C2c3ccccc3CC(=O)c3sccc32)CC1
active: Potency [12] 20 µM and 25.1 µM
inactive: Potency [1] | Potency [2] | outcome [3] | Potency [4] | Potency [5] | outcome [6] | Potency [7] | Potency [8] | Potency [9] | Potency [10] | Potency [11] | max response [13] 19.1%
